Compound activity as filed in PubChem BioAssay.
The entries come from a sample that favours hits as a whole.
ER stress surv = protection against thapsigargin ER stress killing – CSM14.1 cells, ATP luminescence, primary screen | 48,000 tested, 0.33% active | AID 1010, 2008 | CSM14.1 thapsigargin ER stress survival | relative survival (cellular ATP), % at 15 µg/mL (by protocol);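 active means survival measured by cellular ATP above 50% at 15 µg/ml in the first screen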;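 further: cell death triggered by about 15 µM thapsigargin; ATP read 24 h after thapsigargin was added; plate controls were thapsigargin with DMSO for no effect and DMSO without thapsigargin for full effect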
Starred values were filed as active, the others as inactive.

SMILES | ER stress surv
CCC(C)NC(=O)c1ccc(CN(c2ccc(C)c(C)c2)S(C)(=O)=O)cc1 (configuration not stated) | 0
O=C1CC(c2ccccc2)CC2=C1C(c1ccc(-c3ccccc3)cc1)Nc1ccccc1N2 (configuration not stated) | 8
CCOc1ccc(C(=O)Nc2cccc(NC(=O)c3ccc(F)cc3)c2)cc1 | 0
CCN(CC)C(=O)c1ccc(CN(c2ccc(OC)cc2)S(=O)(=O)c2ccccc2)cc1 | 124*
CCCOC(=O)c1ccc(NC(=O)c2c(-c3c(Cl)cccc3Cl)noc2C)cc1 | 14
COc1ccc(S(=O)(=O)N(CC(=O)NCc2ccco2)c2cc(C)cc(C)c2)cc1OC | -2
CCN(CC)c1ccc(/C=N/Nc2cc(N3CCOCC3)nc(N3CCOCC3)n2)cc1 | -2
CCOC(=O)c1sc(NC(=O)CCC2CCCC2)c(C(N)=O)c1C | 11
CCN(CC)c1ccc(Nc2nc(-c3c(C)nc4sccn34)cs2)cc1 | 24
Cc1ccc(C2(c3ccc(C)cc3)CC2C(=O)Nc2ccccc2)cc1 (configuration not stated) | 6
CCn1c2ccccc2c2cc(CN3CCN(Cc4cc(OC)c(OC)cc4OC)CC3)ccc21 | -6
CC(=O)c1cccc(N2C(=O)C3C4C=CC(C4=C(C)C)C3C2=O)c1 (configuration not stated) | 1
Cc1c(NC(=O)c2cc([N+](=O)[O-])ccc2Cl)cccc1-c1nc2ccccc2s1 | -3
O=C(c1cccs1)N1CCN(c2cc(N3CCCCC3)c(F)cc2[N+](=O)[O-])CC1 | -4
CCOc1ccc(NC(=O)/C=C\C(=O)O)cc1 | -10
CCOC(=O)c1c(C)nc(C)c(C(=O)OCC)c1-c1cccc(NC(=O)c2ccc(F)cc2)c1 | 115*
O=C(N/N=C/c1ccncc1)c1cc(-c2ccccc2)n[nH]1 | 1
CC(C)COc1ccc(C(=O)Nc2cccnc2)cc1 | -3
CCn1c2ccccc2c2cc(CN3CCN(Cc4ccc(OC)c(OC)c4OC)CC3)ccc21 | -4
COc1ccc(Br)cc1CN1CCN(Cc2ccc(OC)c(OC)c2)CC1 | 0
COC(=O)CC(C(=O)OC)P(=O)(O)CN(C)S(C)(=O)=O (configuration not stated) | 4
CCOc1ccccc1C1Nc2ccccc2NC2=C1C(=O)CC(c1ccc(OC)cc1)C2 (configuration not stated) | 19
Cc1ccnc(NC(=O)C(c2ccccc2)c2ccccc2)c1 | 86*
CCn1c2ccccc2c2cc(CN3CCN(C(=O)c4cc(OC)c(OC)c(OC)c4)CC3)ccc21 | 113*
COc1ccc(C(=O)N2CCN(Cc3cccc(F)c3)CC2)cc1 | 5
SMILES | ER stress surv
O=C(N/N=C/c1cccc([N+](=O)[O-])c1)c1cc(-c2ccc(Cl)cc2)n[nH]1 | 10
COc1ccc2ccccc2c1-c1nnc2ccc(C(F)(F)F)cn12 | 60*
O=C(CSc1ncnc2nc[nH]c12)C12CC3CC(CC(C3)C1)C2 | -2
O=C(c1cccc(F)c1)N1CCN(Cc2cccc(F)c2)CC1 | 6
O=C(/C=C/c1ccc2c(c1)OCO2)c1ccc(Br)cc1 | 4
Cc1cccc(C(=O)Nc2ccc(S(=O)(=O)Nc3nccs3)cc2)c1 | 9
O=C(COc1ccc(Cl)cc1Cl)Nc1ccc(Br)c(Cl)c1 | 4
COc1ccc2c(c1OC)C(=O)OC2Nc1cccc(F)c1 (configuration not stated) | 2
CC(=O)CC(=O)Nc1cc(Cl)ccc1C | 65*
C=CCc1cccc(/C=N/NC(=O)c2cc(C(C)(C)C)[nH]n2)c1O | 18
COc1ccc(CCNC(=O)C(=O)Nc2cc(C)cc(C)c2)cc1OC | 2
CCOC(=O)c1cnn(-c2ncnc3sc(CC)cc23)c1N | 9
COc1ccc(CN2CCN(C(=O)c3cccc(F)c3)CC2)cc1OCc1ccccc1 | 23
O=C(O)/C=C/C(=O)Nc1ccc(-c2ccc(NC(=O)/C=C/C(=O)O)cc2)cc1 | -3
COc1ccc(C2CC(=O)C3=C(C2)Nc2ccccc2NC3c2ccc(OCc3ccccc3)cc2)cc1 (configuration not stated) | 94*
O=C(NC(=S)Nc1ccc(NC(=O)c2ccco2)c(Cl)c1)c1ccc(Cl)cc1 | -1
O=C(Nc1ccc(O)c(-c2nc3ccccc3s2)c1)c1cccc(Cl)c1Cl | -1
C/C(Cn1nnc([N+](=O)[O-])n1)=N/NC(=O)c1ccc(Cl)cc1 | 3
O=C(CSCc1ccc(Br)cc1)N/N=C/c1ccc(Sc2ccccn2)o1 | 15
COc1ccc(C(=O)N2CCN(Cc3ccc(SC)cc3)CC2)cc1OC | -1
O=C(O)CCC(=O)Nc1cc(NC(=O)CCC(=O)O)cc(C(=O)O)c1 | 4
CCn1c(O)c(C=NCCc2ccc(O)c(O)c2)c2ccccc21 | -3
CCOc1ccc(Nc2nc(-c3cccs3)cs2)cc1 | 0
O=C(NCC1CCCO1)/C(=C/c1ccc(-c2ccccc2Cl)o1)NC(=O)c1ccccc1 (configuration not stated) | 87*
Cc1c(Cl)cccc1NC(=O)/C(C#N)=C/c1ccc(N2CCOCC2)o1 | 13
SMILES | ER stress surv
C(#Cc1ccccc1)CN1CCN(CC#Cc2ccccc2)CC1 | 5
COc1c(Cl)cc(C(=O)Nc2cc(C)ccn2)cc1Cl | -6
CCn1c2ccccc2c2cc(CN3CCN(C(=O)c4ccc(OC)c(OC)c4)CC3)ccc21 | 122*
COc1ccc(C2CC(=O)C3=C(C2)Nc2ccccc2NC3c2ccccc2OC)cc1 (configuration not stated) | 3
Cc1ccc(N(Cc2ccc(C(=O)N/N=C/c3ccc(OC4CSC4)cc3)cc2)S(C)(=O)=O)cc1C | 43
CC(NC(=O)c1ccc(S(=O)(=O)N2CCCCC2)cc1)C12CC3CC(CC(C3)C1)C2 (configuration not stated) | 108*
COc1ccc(CN2CCN(C(=O)c3ccc(-c4ccccc4)cc3)CC2)c(OC)c1 | 129*
COc1cc(NC(=O)c2ccc(-c3ccc(Br)cc3)o2)ccc1NC(=O)c1ccco1 | 4
O=C1CC(c2ccc(Cl)cc2)CC2=C1C(c1cccs1)Nc1ccccc1N2 (configuration not stated) | 68*
CCOc1ccc(C(=O)Nc2cc(Cl)cc(Cl)c2)cc1Cl | 6
COc1ccccc1CNC(=O)c1ccc(C)cc1 | 6
CCn1c2ccccc2c2cc(CN3CCN(C(=O)c4ccc([N+](=O)[O-])cc4)CC3)ccc21 | 91*
COc1ccc(C2CC(=O)C3=C(C2)Nc2ccccc2NC3c2ccccc2Cl)cc1 (configuration not stated) | 101*
COc1ccc(CCN=CC2=C(O)CC(C)(C)CC2=O)cc1OC | 9
COc1ccc(C2CC(=O)C3=C(C2)Nc2ccccc2NC3c2cccc(Oc3ccccc3)c2)cc1OC (configuration not stated) | 85*
